Data from PubChem BioAssay AID720690 (Broad Institute, 2013).
Results with a measured potency or affinity are listed apart. Values without a mark were called inactive.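 Rule for the calls: active = every repeat run showing a signal drop whose fitted half-maximal concentration is at most twice the top tested concentration; inconclusive = repeat runs disagree, or flat partial drop, or poor fit; inactive = the rest.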

Assay: general mammalian cell viability loss – activator set, cherry-pick, cytotoxicity control for miR-122 modulator project, dose response (AID 720690);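 note: 0% = neutral control wells and -100% = MG132 cytotoxic control wells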
Conditions: HEK293T viability, CellTiter-Glo luminescence, 48 h; series mostly up to 26 µM; activity change, negative = cytotoxicity: at the top concentration
For `CO[C@@H]1CN(C)C(=O)c2ccc(NC(C)=O)cc2OC[C@@H](C)N(C(=O)c2ccccc2F)C[C@H]1C`, the “activity change, negative = cytotoxicity” value was 3.69% [at 13.5 µM].
In the case of `OCc1ccc(-c2nn(Cc3ccccc3)c3ccccc23)o1`, the “activity change, negative = cytotoxicity” value is reported as -14.7%.
For `CN(C)CCCN(C(=O)CCc1ccccc1)c1nc2ccc(Br)cc2s1`, the “activity change, negative = cytotoxicity” value was -3.38%.
In the case of `CCN(CC)CCOc1cccc(C(C)C)c1`, the “activity change, negative = cytotoxicity” value is reported as 22.9%.
In the case of `COC(=O)C[C@H]1CC[C@H]2[C@H](COc3ccc(NC(=O)NC(C)C)cc3C(=O)N2C)O1`, the “activity change, negative = cytotoxicity” value is reported as 2.42%.
With `C/C=C/c1ccc([C@H]2[C@@H](CO)N(Cc3ccccn3)[C@@H]2CNC(=O)CC)cc1` the “activity change, negative = cytotoxicity” value was 4.6% [at 23.5 µM].
In the case of `CCNC(=O)C[C@H]1CC[C@H]2[C@H](COc3ccc(NS(C)(=O)=O)cc3C(=O)N2C)O1`, the “activity change, negative = cytotoxicity” value is reported as -1.77%.
In the case of `C/C=C/c1ccc2c(c1)O[C@H](CN(C)C(=O)c1cnccn1)[C@H](C)CN([C@@H](C)CO)S2(=O)=O`, the “activity change, negative = cytotoxicity” value is reported as -5.55%.
In the case of `Oc1ccc(-c2nc(-c3ccc(O)c(O)c3)cs2)cc1`, the “activity change, negative = cytotoxicity” value is reported as -10.1%.
With `CN(C)CCCNC(=O)C[C@H]1CC[C@H]2[C@H](COc3ccc(NC(=O)NC4CCCC4)cc3C(=O)N2C)O1` the “activity change, negative = cytotoxicity” value was 3.63%.
For `CCOC(=O)CSc1nnnn1-c1cccc2ccccc12`, the “activity change, negative = cytotoxicity” value was 1.77%.
With `CCNC(=O)Nc1ccc2c(c1)C(=O)N(C)[C@H]1CC[C@H](CC(=O)Nc3cccc(F)c3)O[C@@H]1CO2` the “activity change, negative = cytotoxicity” value was -2.47%.
For `C[C@H]1CN([C@@H](C)CO)C(=O)c2cc(C#CC3CCCC3)cnc2O[C@H]1CN(C)C(=O)Cc1ccccn1`, the “activity change, negative = cytotoxicity” value was -7.48%.
In the case of `O=C(Nc1ccccc1F)N1[C@H](CO)[C@@H]2c3ccccc3NC[C@@H]21`, the “activity change, negative = cytotoxicity” value is reported as -11.2% [at 23.5 µM].
For `CN(C)CCCNC(=O)C[C@@H]1CC[C@H]2[C@H](COc3ccc(NC(=O)c4cccc(F)c4)cc3C(=O)N2C)O1`, the “activity change, negative = cytotoxicity” value was -0.212% [at 23.5 µM].
In the case of `COCCNC(=O)C[C@H]1CC[C@@H]2[C@H](COc3ccc(NC(=O)C4CCOCC4)cc3C(=O)N2C)O1`, the “activity change, negative = cytotoxicity” value is reported as 5.15%.
In the case of `O=C(NC[C@H]1N[C@H](CO)[C@@H]1c1ccc(-c2ccccc2F)cc1)c1ccccc1`, the “activity change, negative = cytotoxicity” value is reported as -17.1%.
In the case of `CCCC(=O)Nc1ccc2c(c1)C(=O)N(C)[C@@H]1CC[C@H](CC(=O)Nc3cn(C)nc3C)O[C@@H]1CO2`, the “activity change, negative = cytotoxicity” value is reported as 9.32% [at 23.5 µM].
In the case of `C[C@H](CO)N1C[C@H](C)[C@H](CN(C)S(=O)(=O)c2ccc(F)cc2)Oc2ccc(NS(C)(=O)=O)cc2C1=O`, the “activity change, negative = cytotoxicity” value is reported as -2.03%.
In the case of `C[C@H]1CN([C@@H](C)CO)S(=O)(=O)c2ccc(C3=CCCC3)cc2O[C@H]1CN(C)Cc1cccnc1`, the “activity change, negative = cytotoxicity” value is reported as -11.6%.
With `CO[C@@H]1CN(C)C(=O)c2ccc(NC(=O)Nc3ccc(C(F)(F)F)cc3)cc2OC[C@H](C)NC[C@H]1C` the “activity change, negative = cytotoxicity” value was -12.8%.
In the case of `COc1cccc(OCc2cc(/C=N/Nc3ccc(C(=O)O)cc3)ccc2OC)c1`, the “activity change, negative = cytotoxicity” value is reported as -1.78%.
For `CNC(=O)C[C@@H]1CC[C@H]2[C@@H](COc3ccc(NC(=O)c4cccc(OC)c4)cc3C(=O)N2C)O1`, the “activity change, negative = cytotoxicity” value was 9.81% [at 23.5 µM].
In the case of `CN1C(=O)c2cc(NC(=O)c3cccs3)ccc2OC[C@H]2O[C@H](CC(=O)NCC(F)(F)F)CC[C@H]21`, the “activity change, negative = cytotoxicity” value is reported as -1.19%.
For `C[C@@H]1CN([C@H](C)CO)S(=O)(=O)c2ccc(C3=CCCCC3)cc2O[C@@H]1CN(C)C(=O)Cc1ccncc1`, the “activity change, negative = cytotoxicity” value was -27.7%.
In the case of `Cc1cc(C)c2c(c1)/C(=C/C(=O)c1ccc(Br)s1)C(=O)N2`, the “activity change, negative = cytotoxicity” value is reported as 4.2%.
